The values below come from PubChem BioAssay (NCI).

“And” between values parts separate entries of the source, which are not always exact repeats. Equal values may be shown once. The panel holds about 83,000 compounds, 20% with a hit somewhere; the sample as a whole holds those more often.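 Activity criterion: percent growth below 10, measured after cells in 96-well plates were exposed to a single compound concentration for 48 hours.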 Unmarked numbers belong to inactive results. The source made the active and inactive calls.

The test system of the assay is NCI-H226 lung. In words: NCI-60 one-dose screen, 48 h (100 = growth as untreated, 0 = no growth, -100 = all killed). The note with it: 10 µM unless noted. As to the method: Growth inhibition of the NCI-H226 human Non-Small Cell Lung tumor cell line is measured as a screen for anti-cancer activity. Cells are grown in 96 well plates and exposed to the test compound for 48 hours. Compounds are tested at a single concentration, which is 10^-5 M for most compounds. The reported endpoint is percent growth (GI% or GIPRCNT), where numbers from 0 - 100% represent growth inhibition, and numbers from -100% - 0 represent cell death. For example, a value of 40 represents 60% growth inhibition. A value of 0 means no net growth occurred over the course of the experiment. A value of -40 indicates 40% of cells at the beginning of the experiment died by the end of the experiment. A value of -100 means all cells are dead at the end of the experiment.
NCI-60 Human Tumor Cell Lines Screen was performed using the standard one-dose NCI protocol, which is described in more detail at https://dtp.cancer.gov/discovery_development/nci-60/default.htm.
Compounds with GIPRCNT values below 10 were considered active. Activity score was based on GIPRCNT using the following formula: […]
Score is 0 for GIPRCNT values of 100 or above, 50 for GIPRCNT values of 0, and 100 for GIPRCNT values of -100.
Turning to `CC1CC(O)CC(C)(C)C1.CC1CC(O)CC(C)(C)C1.CC1CC(O)CC(C)(C)C1.CC1CC(O)CC(C)(C)C1.[Ti]` (stereo not given), the growth was 97.2%.

Regarding `C/C(CC(C)C)=N/NC(N)=S`, the growth was 85.8%. Turning to `CCOCCC(=O)O`, the growth was 99.4%. The same measure for `Cc1ccc(N)cc1S(=O)(=O)O`: 109%; for `C=CCN1C(=O)c2ccccc2C1=O`: 101%; for `O=[N+]([O-])c1ccc(NC(c2ccccc2)c2ccc3cccnc3c2O)cc1` (stereo not given): 16.6%. The same measure for `Cc1cc(O)c(C(C)C)cc1N=O`: 99.6% and 108%; for `CNc1ccc(O)cc1`: 85.2% and 93.6%. In the case of `Cc1cnc(N)s1` it was 90.6%; in that of `COC(=O)CCOc1ccccc1`, 105%; in that of `Clc1ccc2sc(-c3ccccc3)nc2c1`, 82.2%. Consider `COC(=O)C(Cc1cn(C(C)=O)c2ccccc12)P(=O)(OC)OC` (stereo not given), for which the growth is 91.5%. In the case of `CCOc1ccc(/C=C\C(=O)O)cc1` it was 114%. In the case of `COC1C(OC(N)=O)C(O)C(Oc2ccc3c(O)c(NC(=O)c4ccc(O)c(CC=C(C)C)c4)c(=O)oc3c2C)OC1(C)C` (stereo not given), the growth is 104% and 90.5%.

On to `CC(=O)Oc1cc(C(C)C)c(OCCN(C)C)cc1C`, for which the growth is 120% and 103%. On to `CCOP(=O)(OCC)/C(C#N)=C/c1c(C)[nH]c2ccccc12`, for which the growth is 84%. The same measure for `CCOC(=O)NC(N)=O`: 99.8% and 96.5%.

For the compound `O=C(O)C#Cc1ccc(Cl)cc1`, the growth is 93.2%.

In the case of `CCCCNC(=O)c1ccccc1C`, the growth was 94.4%. In the case of `COc1ccc(COC=O)cc1` it was 100%; in that of `CC(=O)Nc1cscc1NC(C)=O`, 96.8%. The same measure for `CC(=O)c1cccc(OC(=O)c2ccccc2)c1`: 101%; for `CC(CN(C)C)CN1c2ccccc2Sc2ccccc21` (stereo not given): 132% and 112%.

Regarding `COc1ccc2oc3c(ccc[n+]3C)c(=O)c2c1`, the growth was 98.3%.

Regarding `CCOP(C)(=O)/C(Cc1ccc(OC)c(OC)c1)=N\O` (stereo not given), the growth was 96%. In the case of `CC(=O)Oc1ccc(C(c2ccc(OC(C)=O)cc2)c2ccccn2)cc1` it was 89.2% and 106%. The same measure for `O=C(O)/C=C/C=C/c1ccccc1`: 99.4% and 100%; for `NC1=NC(c2ccccc2)N=C(Nc2ccccc2)N1` (stereo not given): 81.7% and 52.5%. `CCCC(=O)Oc1ccc2ccccc2c1`: the growth was 103%. The same measure for `CCC(=O)Oc1ccc(OCc2ccccc2)cc1`: 104% and 103%. The same measure for `O=C1C2=C(Nc3cc(Cl)ccc3N2)OC1c1c[nH]c2ccc(COc3ccccc3)cc12` (stereo not given): 2.7% (active); for `CCOC(=O)c1csc(N)n1`: 102% and 105%; for `Cc1cc(-c2ccc(N=Nc3c(C)nn(-c4ccc(S(=O)(=O)O)cc4)c3O)c(C)c2)ccc1N=Nc1ccc(O)c(C(=O)O)c1`: 82.2%. In the case of `CC(=O)Oc1cc(C)c(OC(C)=O)c(C)c1C` it was 101%; in that of `COc1ccc2oc3cc(NCCN(C)C)ccc3c(=O)c2c1`, 109% and 102%. Consider `NNc1ncnc2cccc(Cl)c12`, for which the growth is 93.1%. As to `Cc1cc2ccccc2c2cc3ccccc3cc12`, the growth was 68.4%. In the case of `Cc1onc(-c2c(F)cccc2Cl)c1-c1ncc(-c2ccc(Cl)cc2)o1`, the growth is 76.9% and 58.4%. The same measure for `Nc1c(S(=O)(=O)O)cc(Br)c2c1C(=O)c1ccccc1C2=O`: 98.2% and 99.6%. In the case of `CC1OS(=O)OC1C` (stereo not given) it was 103% and 101%.
